In the library only some 19% were active in any assay of this set; here they are far more common.
IL-1B inflam inh: qHTS for Inhibitors of Inflammasome Signaling: IL-1-beta AlphaLISA Primary Screen. THP-1 LPS/ATP IL-1B secretion, AlphaLISA, 16 h; active compounds read low. activity change, % at 57.5 µM. hit rate 4.7% among 360,000; in the data active = activity change below about -50%; inconclusive = mostly about -30% to -49%
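Secreted IL-1B measured by AlphaLISA bead assay after 16 h compound exposure of THP-1 cells; compounds (final up to 57.5 uM) added 1 h before LPS (250 ng/mL) and ATP (1.25 mM) stimulation; lower signal means less secretion.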
DT40 TDP1 CPT: qHTS for Inhibitors of human tyrosyl-DNA phosphodiesterase 1 (TDP1): qHTS in cells in presence of CPT | chicken DT40 Tdp1-/-;hTDP1 cells + 20 nM CPT, ATP luminescence, 48 h | Potency, µM (titrated, usually from 46.2 µM), usual class: inhibitors | hit rate 12% among 420,000; note: nearly all actives have a fitted effect of over 55% in size
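Chicken DT40 Tdp1-/- cells stably complemented with human TDP1 were seeded at 400 cells/well in medium containing 20 nM camptothecin, exposed to pin-transferred compounds, and grown at 37 °C for at least 48 hr. Viability was read as ATP luminescence.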
TDP1 cell noCPT: qHTS for Inhibitors of human tyrosyl-DNA phosphodiesterase 1 (TDP1): qHTS in cells in absence of CPT; DT40 Tdp1-/- hTDP1 cells, no CPT, ATP luminescence, 48 h; Potency, µM (top dose mostly 46.2 µM), hits mostly inhibitors; hit rate 15% among 420,000; AID 686978, 2013; note: nearly all actives have a fitted effect of over 55% in size
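A cellular qHTS used chicken DT40 cells lacking endogenous Tdp1 but carrying stably transfected human TDP1. Compounds were applied without camptothecin, and cell growth kinetics were judged by ATP-dependent luminescence after ≥48 hr.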
HT1080 IDH1KD tx: qHTS for induction of synthetic lethality in tumor cells producing 2HG: qHTS for the HT-1080-IDH1KD cell line; HT-1080 IDH1 knockdown viability, ATP luminescence, 48 h; Potency, µM (series often up to 46.1 µM), most hits filed as cytotoxic; hit rate 2% among 360,000; AID 686971, 2013
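After a 2 h attachment period, IDH1KD HT-1080 cells took pin-transferred compound for 48 h at 37 °C; ATP-based luminescence after 10 min room-temperature reagent incubation reported viability.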
HT1080NT lethal: qHTS for induction of synthetic lethality in tumor cells producing 2HG: qHTS for the HT-1080-NT fibrosarcoma cell line; HT-1080-NT fibrosarcoma viability, CellTiter-Glo ATP luminescence, 48 h; Potency, µM (doses to about 46.1 µM), most hits filed as cytotoxic; hit rate 1.6% among 360,000; AID 686970, 2013;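 note: NT is the 2HG producing partner of a matched IDH1 knockdown line; nearly all actives have a fitted effect of over 55% in size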
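Fibrosarcoma NT cells, 750 per well in 5% FBS RPMI, were exposed to compound for 48 hours. Viability: CellTiter-Glo luminescence.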
uPA generation: qHTS for Inhibitors of Cell Surface uPA Generation; cell surface uPA generation assay, qHTS; Potency, µM (series often up to 38.3 µM), usual class: inhibitors; AID 540303, 2011; hit rate 0.31% among 330,000; active = well fitted inhibition curve with a large enough effect; inconclusive = small, poorly fitted or top-dose-only effect; inactive = no such curve, though single readings can be large or run the other way; tested in mouse RAW 264.7 cells; note: nearly all actives have a fitted effect of over 55% in size
Hits are given with their value; – = inactive; ? = inconclusive; · = not tested or not shown; ! = not active in a repeat; [ ] = dose if it differs, or a comment. Unless noted, calls come from the whole dose curve; as a rule, active = well fitted curve in the direction sought with a large enough effect; inconclusive = small, poorly fitted or top-dose-only effect, or another doubt; inactive = no such curve, though single readings can be large; an effect the other way counts as inactive or inconclusive.

SMILES	IL-1B inflam inh	DT40 TDP1 CPT	TDP1 cell noCPT	HT1080 IDH1KD tx	HT1080NT lethal	uPA generation
O=S(=O)(NC1CN2CCC1CC2)c1ccc(Cl)cc1 (stereo not given)	–	–	–	–	–	–
CCOC(=O)c1nc2ccccc2c(=O)n1-c1ccc(C)cc1C	–	8.2µM	10µM	–	–	–
CC=CC(C)=CC(C)C(=O)CC(O)CC1CC(=O)NC(=O)C1 (stereo not given)	–	8.2µM	5.8µM	–	–	·
CC1(O)CCC2C3CCC4=CC(=O)CCC4=C3C=CC21C (stereo not given)	–	9.2µM	15µM	?	–	–
CN[C@@H](C)Cc1ccccc1	·	–	–	·	·	·
Cc1ccc(S(=O)(=O)NC(Cc2cnc[nH]2)C(=O)O)cc1 (stereo not given)	–	–	–	–	–	–
COc1cccc(-n2c(SCC(=O)c3ccc(Cl)cc3)nc3c([nH]c4ccccc43)c2=O)c1	·	3.7µM	4.1µM	·	·	·
CN1CCN(c2ncnc(Cl)c2N)CC1	–	–	–	–	–	–
O=c1[nH]c(=O)n(-c2cccc3ccccc23)c(O)c1/C=N/N1CCCCCC1	–	–	–	–	–	–
CCc1ccccc1N1C(=O)N(Cc2ccccc2C)c2ccccc2S1(=O)=O	·	?	16.4µM	·	·	·
BrCC(Br)C1CCC(Br)C(Br)C1 (stereo not given)	–	?	–	–	–	–
CN1c2ccc([N+](=O)[O-])cc2CC2(C(=O)NC(=O)N(c3ccc(Br)cc3)C2=O)C1c1ccccc1 (stereo not given)	–	18µM	18µM	–	–	–
O=c1[nH]c(=S)[nH]c(O)c1C(c1ccccn1)c1c(O)[nH]c(=S)[nH]c1=O	–	–	–	–	–	–
CCc1ccc(-c2cc(C(F)(F)F)n3nc(C(=O)Nc4c(C)nn(Cc5ccc(F)cc5)c4C)cc3n2)s1	?	?	23µM	?	–	·
COc1ccc(NC(=O)c2ccc(COCC(F)(F)C(F)F)cc2)cc1	–	–	?	–	–	–
CN1C(=O)N(C)C(=O)C2(Cc3cc(NC(=O)c4ccccc4)ccc3N3CCCC32)C1=O (stereo not given)	–	–	–	–	–	–
C=CCn1c(O)c(C(C)=NCCc2c[nH]c3ccccc23)c(=O)[nH]c1=O	–	–	–	–	–	–
O=C(Nc1ccccc1)c1cc(C2CCCN(C(=O)C3CC3)C2)on1 (stereo not given)	–	?	?	–	–	·
CC(=O)C1CCC2C3CCC4CC(O)CCC4(C)C3CC(O)C12C (stereo not given)	·	–	–	·	·	·
C=C[C@@H]1C2=CCOC(=O)C2=CO[C@H]1O[C@@H]1O[C@H](CO)[C@@H](O)[C@H](O)[C@H]1O	–	–	–	–	–	–
Cc1ccc(C(C#N)=Cc2ccc3c(c2)OCO3)cc1	–	?	12µM	?	–	·
C[N+]1(C)CCC(OC(=O)C(c2ccccc2)c2ccccc2)CC1	–	–	–	–	–	–
CC(C)(c1ccc(OCC2CO2)cc1)c1ccc(OCC2CO2)cc1 (stereo not given)	·	6.5µM	6.5µM	·	·	·
O=C(Nc1ccc(Cl)c(C(F)(F)F)c1)c1ccc2c(c1)CCN2S(=O)(=O)c1ccccc1	·	9.2µM	9.2µM	·	·	·
O=C1/C(=C\c2ccccc2)C2OCC=C3CN4CCC56c7ccccc7N1C5C2C3CC46 (stereo not given)	–	21µM	?	–	–	–
SMILES	IL-1B inflam inh	DT40 TDP1 CPT	TDP1 cell noCPT	HT1080 IDH1KD tx	HT1080NT lethal	uPA generation
Cc1ccc(CN2CCN(Cc3ccccc3)CC2)cc1	–	–	–	–	–	–
CC1(CCCc2ccc(N(CCCl)CCCl)cc2)NC(=O)NC1=O (stereo not given)	–	0.41µM	0.52µM	–	–	·
O=C1NC(=O)C(=Cc2ccc(OCCOc3ccc([N+](=O)[O-])cc3)cc2)C(=O)N1	-59	?	?	–	–	–
CCOC(=O)[C@]12Cc3cc(N(C)C)ccc3[C@H]1N(Cc1ccccc1)C(=O)c1ccccc12	–	13µM	6.5µM	–	–	?
Cc1ccccc1C(=O)Oc1cccc(Nc2ncnc3ccccc23)c1	–	16µM	13µM	?	–	–
Cc1nn(C(C)(C)C)c(C)c1/C=N/OC(=O)Nc1ccc(Cl)c(Cl)c1	–	15µM	16µM	–	–	–
CCOC(=O)[C@]12Cc3ccccc3[C@H]1N(Cc1ccccc1)C(=O)c1cc(F)c(F)cc12	-67	?	23µM	?	?	·
CCCC(C)C1(CC)C(=O)NC(=O)N=C1N (stereo not given)	–	?	–	–	–	–
O=[N+]([O-])c1cccc(CN2CC=C(c3ccc(F)cc3)CC2)c1	–	?	?	–	–	–
CC(C)(C#N)O[C@H]1OC(CO)C(O)C(O)C1O (stereo not given in full)	·	–	–	·	·	·
Cc1oc(-c2ccccc2)nc1CN1C(=O)CN=C(c2ccccc2)c2ccccc21	–	18µM	?	–	–	–
C=CCN1C(=O)NC(=O)/C(=C/C=C/c2ccccc2)C1=O	?	16µM	23µM	21µM	?	–
Cn1c(=O)n(C)c2cc(CNCCc3ccc(F)cc3)ccc21	·	16µM	26µM	·	·	·
O=C(COc1ccc(Cl)cc1)N(c1ccccc1Cl)C1CN2CCC1CC2 (stereo not given)	-75	23µM	16µM	16µM	?	–
Cc1ccc(Cl)cc1N1CCN(c2ncnc3c2nc2n3CCCC2)CC1	·	?	18µM	·	·	·
COC(=O)C1=C(c2ccc(F)cc2OCc2ccccc2)C[C@@H]2CC[C@H]1N2C(=O)N1CCC(O)(c2ccc(Cl)cc2)CC1	-53	?	23µM	–	–	?
CC(Cc1ccccc1)/[N+]([O-])=C\c1ccc(C(F)(F)F)cc1 (stereo not given)	–	?	?	–	–	–
Cc1ccc(CNC(=O)C(=O)NCC(c2cccnc2)N2CCN(c3ccc(F)cc3)CC2)cc1 (stereo not given)	·	4.1µM	3.3µM	·	·	·

Bioassay records from PubChem.
